We go through 7 compounds from PubChem BioAssay (NCI).

Common to all, as to assay: NCI-60 one-dose screen, 48 h (100 = growth as untreated, 0 = no growth, -100 = all killed)
In one assay the test system is 786-0 renal. The following applies: 10 µM unless noted.
The subject of a further assay is DU-145 prostate. The conditions noted are these: 10 µM unless noted.
The next assay concerns MDA-MB-231 breast. The conditions noted are these: 10 µM unless noted.
Another assay has as its system SF-268 CNS. The following applies: 10 µM unless noted.
Another assay deals with SF-539 CNS. The following applies: 10 µM unless noted.
The next assay relates to M14 melanoma. The following applies: 10 µM unless noted.
The subject of another assay is HCT-15 colon. The following applies: 10 µM.
Another assay concerns SNB-19 CNS. The conditions noted are these: 10 µM unless noted.
Another assay concerns UACC-62 melanoma. The conditions noted are these: 10 µM unless noted.
Another assay relates to SN12C renal. The conditions noted are these: 10 µM unless noted.
Another assay deals with ACHN renal. The conditions noted are these: 10 µM unless noted.
The test system of the next assay is MOLT-4 leukemia. The conditions noted are these: 10 µM.
For the next assay, the system named is OVCAR-8 ovarian. The conditions noted are these: 10 µM unless noted.
The test system of the next assay is NCI/ADR-RES ovarian. The following applies: 10 µM unless noted.
The next assay concerns MDA-MB-435 melanoma. The following applies: 10 µM unless noted.
The next assay relates to SW-620 colon. The following applies: 10 µM unless noted.
A further assay has as its system HCT-116 colon. The conditions noted are these: 10 µM unless noted.
The test system of a further assay is KM12 colon. The following applies: 10 µM unless noted.
The subject of a further assay is SK-OV-3 ovarian. The conditions noted are these: 10 µM unless noted.
A further assay deals with T-47D breast. The following applies: 10 µM unless noted.

Compounds without any hit were thinned out: in the full panel of roughly 83,000, 20% have a hit.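 The endpoint reported here, percent growth, reads 100 for growth as untreated, 0 for no net growth and -100 for all cells dead.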 Unmarked numbers belong to inactive results. Activity calls are given as the source filed them. How the source made its calls: active means growth percent below 10; inactive means the rest.

For the compound `Cc1ccc2oc(=O)c3c(c2c1)OC(N)=C(C#N)C3c1ccco1` (stereo not given), the growth was 102% with 786-0 renal; 103% with DU-145 prostate; 103% with MDA-MB-231 breast; 101% in the assay on SF-268 CNS; 101% with SF-539 CNS; 99.8% with M14 melanoma. Also, the growth is 103% with HCT-15 colon; 96.9% with SNB-19 CNS; 95.9% in the assay on UACC-62 melanoma; 101% in the assay on SN12C renal; 101% in the assay with ACHN renal; 107% in the assay with MOLT-4 leukemia. Besides, the growth is 101% in the assay with OVCAR-8 ovarian; 102% in the assay with NCI/ADR-RES ovarian; 105% in the assay with MDA-MB-435 melanoma; 101% with SW-620 colon; 99.9% in the assay with HCT-116 colon; 98.9% in the assay on KM12 colon.
In the case of `CC(=O)O[C@H]1CC[C@H]2[C@@H]3CC[C@H]4CC=C(C)C[C@]4(C)[C@H]3CC[C@]12C`, the growth in the assay with 786-0 renal was 100%; with DU-145 prostate, 106%; in the assay with MDA-MB-231 breast it was 109%; in the assay with SF-268 CNS, 100%; in the assay with SF-539 CNS, 96.2%; in the assay on M14 melanoma it was 101%. In addition, the growth with HCT-15 colon is 98.6%; in the assay with SNB-19 CNS, 101%; in the assay on UACC-62 melanoma, 98.5%; in the assay on SN12C renal, 101%; with ACHN renal it was 96.5%; with MOLT-4 leukemia, 94%. Besides, the growth with OVCAR-8 ovarian was 102%; in the assay on SK-OV-3 ovarian, 102%; in the assay on NCI/ADR-RES ovarian, 109%; in the assay on T-47D breast, 92.1%; with MDA-MB-435 melanoma, 106%; with SW-620 colon, 109%. For the same compound, the growth with HCT-116 colon and in the assay with KM12 colon was 103% in each case.
Consider `CC(=O)Nc1ccc(C=C2C(=O)NC(=O)NC2=O)cc1`, for which the growth with 786-0 renal was 96.3%; in the assay on DU-145 prostate, 124%; in the assay with MDA-MB-231 breast, 104%; in the assay with SF-268 CNS, 111%; in the assay with SF-539 CNS, 105%; with M14 melanoma, 106%. Also, the growth in the assay with HCT-15 colon is 103%; in the assay with SNB-19 CNS it was 98.4%; in the assay on UACC-62 melanoma, 99.1%; in the assay on SN12C renal it was 103%; with ACHN renal, 109%; with MOLT-4 leukemia, 88%. Also, the growth with OVCAR-8 ovarian is 101%; with SK-OV-3 ovarian, 105%; in the assay on NCI/ADR-RES ovarian, 108%; in the assay with T-47D breast it was 106%; with MDA-MB-435 melanoma it was 101%; in the assay on HCT-116 colon, 101%. In the assay on KM12 colon, the growth was 112%.
Consider `O=[N+]([O-])c1ccc2cnn(CSP(=S)(c3ccccc3)c3ccccc3)c2c1`, for which the growth was 88.3% in the assay with 786-0 renal; 105% in the assay on DU-145 prostate; 51.8% in the assay with MDA-MB-231 breast; 79.9% in the assay on SF-268 CNS; 82.7% with SF-539 CNS; 58.1% in the assay with M14 melanoma. In addition, the growth was 48.1% in the assay on HCT-15 colon; 88.6% in the assay with SNB-19 CNS; 43% in the assay with UACC-62 melanoma; 69.9% with SN12C renal; 74.8% with ACHN renal; 44% with MOLT-4 leukemia. Moreover, the growth is 82.4% in the assay on OVCAR-8 ovarian; 90.1% with SK-OV-3 ovarian; 49.8% in the assay with NCI/ADR-RES ovarian; 69.5% with T-47D breast; -20.9% (active) in the assay on MDA-MB-435 melanoma; 31.7% with SW-620 colon. In addition, the growth was 42.4% in the assay on HCT-116 colon and 63.7% with KM12 colon.
Turning to `C[C@]12CCC(=O)CC1CC[C@@H]1C2CC[C@@]2(C)C1CC[C@@H]2OC(=O)CC[Se][Se]CCC(=O)O[C@H]1CCC2[C@@H]3CCC4CC(=O)CC[C@]4(C)C3CC[C@@]21C` (stereo not given in full), the growth was 107% in the assay on 786-0 renal; 110% in the assay on DU-145 prostate; 94.3% in the assay on MDA-MB-231 breast; 94.1% in the assay on SF-268 CNS; 103% in the assay on SF-539 CNS; 78.7% with M14 melanoma. The growth in the assay with HCT-15 colon is 97.4%; in the assay on SNB-19 CNS, 76.7%; in the assay with UACC-62 melanoma, 88.5%; with SN12C renal, 103%; in the assay with ACHN renal, 100%; with MOLT-4 leukemia it was 90.1%. The growth in the assay on OVCAR-8 ovarian is 94.2%; in the assay with SK-OV-3 ovarian, 160%; in the assay on NCI/ADR-RES ovarian, 92.9%; in the assay on T-47D breast, 86.5%; in the assay with MDA-MB-435 melanoma, 88.5%; in the assay with SW-620 colon, 122%. Besides, the values for the growth in the assay on HCT-116 colon and in the assay on KM12 colon were 95.5% and 103%, respectively.
`O=C(C(=O)N1CCCC1)c1cn(CCCCCn2cc(C(=O)C(=O)N3CCCC3)c3ccccc32)c2ccccc12`: the growth with 786-0 renal is 105%; with DU-145 prostate, 100%; in the assay with MDA-MB-231 breast, 77.2%; with SF-268 CNS, 91.4%; in the assay with SF-539 CNS, 94.8%; in the assay with M14 melanoma, 95.9%. The growth in the assay with HCT-15 colon is 97.5%; in the assay on SNB-19 CNS, 93.5%; with UACC-62 melanoma, 65.3%; in the assay on SN12C renal, 82.3%; with ACHN renal, 87.8%; in the assay on OVCAR-8 ovarian it was 90.8%. Moreover, the growth with SK-OV-3 ovarian is 103%; in the assay with NCI/ADR-RES ovarian, 84.4%; in the assay on T-47D breast, 91.3%; with MDA-MB-435 melanoma it was 87.6%; with SW-620 colon, 91.9%; with HCT-116 colon, 94.1%. In the assay with KM12 colon, the growth is 86.3%.
On to `CC(=O)Oc1ccc(Cl)cc1`, for which the growth with 786-0 renal is 99.5%; with MDA-MB-231 breast it was 95.8%; in the assay with SF-268 CNS, 83.6%; with SF-539 CNS it was 89.1%; in the assay on M14 melanoma, 98.6%; in the assay with HCT-15 colon, 95.1%. Also, the growth with SNB-19 CNS is 91.2%; in the assay with UACC-62 melanoma, 91.9%; in the assay on SN12C renal, 94.6%; in the assay on ACHN renal, 97.5%; in the assay with MOLT-4 leukemia it was 90.3%; in the assay on OVCAR-8 ovarian, 101%. Moreover, the growth is 98.1% in the assay with SK-OV-3 ovarian; 99.1% in the assay on NCI/ADR-RES ovarian; 94.2% in the assay on T-47D breast; 101% in the assay on MDA-MB-435 melanoma; 89.9% in the assay with SW-620 colon; 95.3% in the assay with HCT-116 colon. In addition, the growth with KM12 colon is 86.3%.
